Consider 45 compounds from publication PMC4336329 (PLoS ONE, 2015).

About 14,000 (4.5%) of roughly 310,000 compounds showed an effect of 50% or more. Effects have a minus sign here. Shown is part of a subset that was picked to be rich in strong results.
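Note: peak tail current of the secondary pulse compared with the same well before compound.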

The target of this test is human ether-à-go-go-related gene (hERG) potassium channel (human, UniProt Q12809). Nature of the test: primary screen, population patch clamp on CHO cells stably expressing hERG; higher = less effect of the substance.
Chain of human ether-à-go-go-related gene (hERG) potassium channel (Q12809 whole entry, looked up): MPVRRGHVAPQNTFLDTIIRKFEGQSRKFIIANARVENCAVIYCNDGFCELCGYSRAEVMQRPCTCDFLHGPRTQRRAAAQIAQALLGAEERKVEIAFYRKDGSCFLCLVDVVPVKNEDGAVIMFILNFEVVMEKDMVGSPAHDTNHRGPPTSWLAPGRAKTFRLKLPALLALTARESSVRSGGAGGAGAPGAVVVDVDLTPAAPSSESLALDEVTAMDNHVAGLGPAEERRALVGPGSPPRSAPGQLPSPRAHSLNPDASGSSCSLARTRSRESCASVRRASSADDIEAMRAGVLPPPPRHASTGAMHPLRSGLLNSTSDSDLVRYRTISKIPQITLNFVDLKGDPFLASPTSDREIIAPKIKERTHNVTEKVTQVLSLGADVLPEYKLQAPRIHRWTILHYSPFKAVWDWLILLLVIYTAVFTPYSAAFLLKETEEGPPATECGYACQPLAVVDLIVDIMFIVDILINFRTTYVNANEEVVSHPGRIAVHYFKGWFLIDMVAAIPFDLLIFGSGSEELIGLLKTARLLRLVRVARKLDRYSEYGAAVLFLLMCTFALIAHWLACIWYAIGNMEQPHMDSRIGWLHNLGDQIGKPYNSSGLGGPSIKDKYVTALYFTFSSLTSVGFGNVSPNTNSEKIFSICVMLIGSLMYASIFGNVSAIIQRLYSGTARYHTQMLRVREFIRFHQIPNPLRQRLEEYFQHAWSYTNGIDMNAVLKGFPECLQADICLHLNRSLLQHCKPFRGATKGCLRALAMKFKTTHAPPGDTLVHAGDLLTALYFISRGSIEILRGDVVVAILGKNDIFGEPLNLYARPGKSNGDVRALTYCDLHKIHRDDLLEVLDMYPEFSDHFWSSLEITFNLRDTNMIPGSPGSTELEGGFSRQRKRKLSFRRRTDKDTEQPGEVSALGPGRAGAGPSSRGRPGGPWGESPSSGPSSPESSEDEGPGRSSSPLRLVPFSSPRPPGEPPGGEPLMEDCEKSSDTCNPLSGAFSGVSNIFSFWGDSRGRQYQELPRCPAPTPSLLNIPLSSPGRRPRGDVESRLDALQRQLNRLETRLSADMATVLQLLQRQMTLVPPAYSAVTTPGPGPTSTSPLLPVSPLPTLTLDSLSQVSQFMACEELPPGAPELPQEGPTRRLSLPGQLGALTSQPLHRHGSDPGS
In the case of `O=C(CCCCn1c(=O)[nH]c2ccsc2c1=O)NCC1CCCO1` (stereo not drawn), the “hERG current change (%, negative = inhibition) at 10uM” value stood at 4.17%. For the compound `N/C(Cc1ccc([N+](=O)[O-])cc1)=N\OC(=O)c1ccccc1F`, the “hERG current change (%, negative = inhibition) at 10uM” value was -35.6%. For `FC(F)(F)c1cccc(OCCN2CCN(Cc3ccccc3)CC2)c1.O=C(O)C(=O)O`, the “hERG current change (%, negative = inhibition) at 10uM” value is on record as -40.8%.

`Cc1ccc2cc(CN(CC3CCCO3)C(=S)Nc3ccccc3)c(=O)[nH]c2c1` (stereo not drawn): the “hERG current change (%, negative = inhibition) at 10uM” value came out at -37%.

Turning to `Cn1c(Sc2ccc(C(=O)O)cc2[N+](=O)[O-])nnc1-c1ccccc1`, the “hERG current change (%, negative = inhibition) at 10uM” value is given as -6.68%.

Take `COc1ccc(O)c(C(=O)/C=C/c2cc3ccccc3o2)c1`: the “hERG current change (%, negative = inhibition) at 10uM” value is reported as 7.22%. In the case of `COc1cccc(NC(=S)N(CCCN2CCCC2)Cc2cccn2Cc2ccc(Cl)cc2)c1` it was -41.2%; in that of `Cc1ccc2c(c1)sc(-c1ccc(N(C)C)cc1)[n+]2C.[I-]`, -60%; in that of `O=C(CNC(=S)N(Cc1ccccc1)Cc1cccnc1)NCCc1ccccc1`, -41.3%. The same measure for `COc1ccc(CN(C)CC2CCCN(CCc3ccc(Cl)cc3)C2)cc1OC` (stereo not drawn): -88.5%.

With `COc1ccc(C2=NN(C(=O)CN3CCCCC3)C(c3ccc(OC)cc3)C2)cc1` (stereo not drawn), the “hERG current change (%, negative = inhibition) at 10uM” value came out at -40.1%.

Take `CCc1oc(C(=O)OC)cc1CSC(=N)N.Cl`: the “hERG current change (%, negative = inhibition) at 10uM” value stood at 12%. The same measure for `COC(=O)C1CSc2[nH]c(=O)sc2C1c1ccc(OC)c(OC)c1` (stereo not drawn): 0.0419%; for `COC(=O)C1=C(c2ccc(Cl)c(C(F)(F)F)c2)C[C@@H]2CC[C@H]1N2C(=O)NCC1CC1`: -16.3%; for `COc1cccc(-c2ccc(=O)n(CC(=O)Nc3ccc(C(=O)N4CCCC4)cc3)n2)c1`: -15.4%. In the case of `O=C(Cc1ccc(Cl)cc1)Nc1ccc(C(=O)N2CCCCC2)cc1` it was 14.5%; in that of `Cc1ccc(C(=O)N2CCCC2)cc1S(=O)(=O)N1CCOCC1`, 1.43%; in that of `Cc1ccc(C(=O)NCC(c2ccco2)N2CCc3ccccc32)cc1C` (stereo not drawn), -60.1%. In the case of `CCc1cc(C(=O)OC)c(NC(=O)CN2CCN(C(=O)C3CCCO3)CC2)s1` (stereo not drawn) it was -47.2%; in that of `COc1ccc(CN(C(=O)CN2C(=O)c3ccccc3S2(=O)=O)C(C(=O)NCC2CCCO2)c2ccco2)cc1` (stereo not drawn), -4.57%. As to `O=C(NCCc1csc(-c2cccnc2)n1)c1cccs1`, the “hERG current change (%, negative = inhibition) at 10uM” value amounted to -5.91%. As for `CCOc1ccccc1NC(=O)CSc1nnc2ccc(-c3cccnc3)nn12`, the “hERG current change (%, negative = inhibition) at 10uM” value was -25.8%.

Consider `Cc1ccc(C2(c3ccccc3)NC(=O)N(CC(=O)NCc3ccccc3)C2=O)cc1C` (stereo not drawn), for which the “hERG current change (%, negative = inhibition) at 10uM” value was determined as -23%. In the case of `COc1ccccc1N(Cc1ccccc1)S(=O)(=O)c1cccc(C(=O)O)c1` it was 10.9%; in that of `CC(C(=O)Nc1cccc([N+](=O)[O-])c1)n1nnc2ccccc21` (stereo not drawn), -33.5%; in that of `CC(C)n1cnc2c(NCc3ccccc3)nc(NCc3ccccc3)nc21`, 0.281%. In the case of `COc1cccc(C(CC(=O)O)NS(=O)(=O)c2ccc3c(c2)N(C(C)=O)CC(C)O3)c1` (stereo not drawn) it was 24.4%. In the case of `COc1ccc(N(C)C(=O)c2cc3c(s2)-c2ccc(Cl)cc2S(=O)(=O)C3)c(OC)c1` it was -58.5%; in that of `O=C(CCCN1C(=O)/C(=C\c2ccccc2)SC1=S)Nc1ccc(O)cc1C(=O)O`, 18.1%. In the case of `Cc1cc(NC(=O)COc2c(C)cccc2C)no1`, the “hERG current change (%, negative = inhibition) at 10uM” value is 22.3%.

As to `CC(=O)OC(C(=O)Nc1nccs1)c1ccccc1` (stereo not drawn), the “hERG current change (%, negative = inhibition) at 10uM” value is reported as 2.26%. The same measure for `Cc1ccc(-c2nnc(-c3ccccc3)c(N3CCOCC3)n2)cc1`: -30%; for `COc1ccc(NCc2nnc(SCC(=O)Nc3ccc(OC)cc3OC)o2)cc1`: -9.35%.

`O=C(CN1CCN(C(=O)c2cccc(-n3cnnn3)c2)CC1)Nc1ccccc1Cl`: the “hERG current change (%, negative = inhibition) at 10uM” value is recorded as -90.3%.

As for `CCc1c(C)c(C#N)c2nc3ccccc3n2c1NCc1ccco1`, the “hERG current change (%, negative = inhibition) at 10uM” value is reported as -35.4%. In the case of `O=C(c1ccc(Cl)c(S(=O)(=O)N2CCOCC2)c1)N(Cc1nnc(-c2ccccc2Cl)o1)C1CC1` it was -58.9%; in that of `O/N=C/c1ccccc1OCc1ccc(Cl)cc1`, 5.5%; in that of `CCCN(Cc1nnc(-c2ccccc2Cl)o1)C(=O)c1cc([N+](=O)[O-])cc([N+](=O)[O-])c1`, -55.1%.

With `CCCN1CCN(c2ccc([N+](=O)[O-])cc2C#N)CC1`, the “hERG current change (%, negative = inhibition) at 10uM” value was -72%. In the case of `CC(C)c1ccc(CN(C(=O)c2cc3ccccc3oc2=O)C2CCS(=O)(=O)C2)cc1` (stereo not drawn) it was -62%; in that of `CNC(=S)NC1CC2CCCC(C1)N2Cc1ccc(C)cc1` (stereo not drawn), -38.9%; in that of `CCCc1nn(C)c2c(=O)[nH]c(-c3cc(S(=O)(=O)Nc4ccc(NC(C)=O)cc4)ccc3OCC)nc12`, -21.2%. The same measure for `O=C(NNC(=O)c1cnccc1C(F)(F)F)c1ccc(Cl)cc1`: 11.1%. The same measure for `COc1ccc(/C=C/C(=O)NCCc2nc3ccccc3[nH]2)cc1`: 26.4%; for `CC(C)CC(C(=O)N1CCOCC1)N1Cc2ccccc2C1=O` (stereo not drawn): 29.3%.
